Test results: PubChem BioAssay (NCI)
The panel holds about 79,000 compounds, 15% with a hit somewhere; the sample as a whole holds those more often. The source made the active and inactive calls. No stated cut-off is given here; in the data, active means growth inhibition above about 70%; inactive means the rest.

Key:
[1] = NCI Yeast Anticancer Drug Screen. Data for the rad52 strain (AID 147);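 further: 0% = growth of vehicle-treated control cultures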; conditions: S. cerevisiae rad52 mutant growth inhibition, stronger effect = higher value
Summary of the method: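 Genetically altered yeast (DNA damage repair defect) treated with compound; inhibition calculated relative to vehicle.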

[2] = NCI Yeast Anticancer Drug Screen. Data for the wt1 strain (AID 149);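 further: 0% = growth of vehicle-treated wt1 cultures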; conditions: S. cerevisiae wt1 strain (SPY 50644) growth inhibition, stronger effect = higher value
Summary of the method: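 Compounds are added to wt1 yeast cultures. Growth is then measured. Inhibition is expressed relative to vehicle-treated controls.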

[3] = NCI Yeast Anticancer Drug Screen. Data for the rad50EPP+ strain (AID 151);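 further: 0% = growth of vehicle-treated control cultures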; conditions: S. cerevisiae rad50 mutant strain, stronger effect = higher value
Summary of the method: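 Strain rad50EPP+; compound exposure; % growth inhibition vs vehicle.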

[4] = NCI Yeast Anticancer Drug Screen. Data for the mgt1 strain (AID 153); conditions: S. cerevisiae mgt1 mutant growth inhibition, stronger effect = higher value
Summary of the method: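 Read-out: yeast growth inhibition vs vehicle control. Strain mgt1, drawn from a panel altered in DNA damage repair or cell cycle control.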

[5] = NCI Yeast Anticancer Drug Screen. Data for the rad50 strain (AID 155);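 further: 0% = growth of vehicle-only cultures of the same strain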; conditions: S. cerevisiae rad50 strain growth inhibition, stronger effect = higher value
Summary of the method: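 Inhibition values express reduced yeast growth in compound-treated cultures relative to vehicle-treated controls.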

[6] = NCI Yeast Anticancer Drug Screen. Data for the mec2-1 strain (AID 157); conditions: S. cerevisiae mec2-1 strain, stronger effect = higher value
Summary of the method: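 Cells of the genetically defined mec2-1 yeast strain are incubated with test compound. Inhibition of growth is calculated against vehicle-treated controls.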

[7] = NCI Yeast Anticancer Drug Screen. Data for the rad14 strain (AID 159);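 further: 0% = growth of vehicle-treated control cultures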; conditions: S. cerevisiae rad14 strain growth inhibition, stronger effect = higher value
Summary of the method: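 A mutant yeast strain defective in DNA damage repair is treated with compound; inhibition of its growth is scored against untreated, vehicle-exposed cultures.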

[8] = NCI Yeast Anticancer Drug Screen. Data for the sgs1 mgt1 strain (AID 161);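 further: 0% = growth of cultures given vehicle only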; conditions: S. cerevisiae sgs1 mgt1 strain, stronger effect = higher value
Summary of the method: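 Test agents were incubated with a DNA-repair-mutant yeast strain. Growth was then read and compared against vehicle-treated controls.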

[9] = NCI Yeast Anticancer Drug Screen. Data for the CLN2oe strain (AID 163);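 further: 0% = growth of vehicle-only control cultures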; conditions: S. cerevisiae CLN2oe strain, stronger effect = higher value
Summary of the method: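 Strain altered in cell-cycle control, incubated with compound; growth compared to solvent-treated controls.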

[10] = NCI Yeast Anticancer Drug Screen. Data for the cln2 rad14 strain (AID 165);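 further: 0% = growth equal to vehicle treated cultures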; conditions: S. cerevisiae cln2 rad14 strain, stronger effect = higher value
Summary of the method: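 The screen exposed genetically defined yeast (cln2 rad14) to test compounds and scored growth inhibition relative to vehicle-treated controls.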

[11] = NCI Yeast Anticancer Drug Screen. Data for the bub3 strain (AID 167); conditions: S. cerevisiae bub3 mutant strain, stronger effect = higher value
Summary of the method: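 Steps: expose the mutant yeast strain to compound; grow alongside vehicle-treated cultures; measure growth; express inhibition against the vehicle cultures.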

[12] = NCI Yeast Anticancer Drug Screen. Data for the wt2 strain (AID 169);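 further: 0% = growth of vehicle-treated yeast cultures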; conditions: S. cerevisiae wt2 strain growth inhibition, stronger effect = higher value
Summary of the method: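 Steps: yeast strain treated with compound; growth recorded; inhibition calculated relative to cultures given vehicle alone.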

[13] = NCI Yeast Anticancer Drug Screen. Data for the mlh1 strain (AID 171);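 further: 0% = growth of vehicle-treated control cultures of the same strain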; conditions: S. cerevisiae mlh1 strain growth inhibition, stronger effect = higher value
Summary of the method: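 Yeast screen: mutant strain plus compound, growth scored against vehicle control wells.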

[14] = NCI Yeast Anticancer Drug Screen. Data for the sgs1 strain (AID 173);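 further: 0% = growth of vehicle-only control cultures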; conditions: S. cerevisiae sgs1 mutant, stronger effect = higher value
Summary of the method: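 Inhibition of yeast growth served as the measure. The mutant strain was treated with each compound, and growth was normalised to cultures receiving vehicle alone.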

[15] = NCI Yeast Anticancer Drug Screen. Data for the mlh1 rad18 strain (AID 175); conditions: S. cerevisiae mlh1 rad18 strain growth inhibition, stronger effect = higher value
Summary of the method: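 Compound-treated yeast growth, normalised to vehicle controls. Strain bears defined DNA repair mutations.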

[16] = NCI Yeast Anticancer Drug Screen. Data for the rad18 strain (AID 177); conditions: S. cerevisiae rad18 mutant growth inhibition, stronger effect = higher value
Summary of the method: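 Inhibition values reflect reduced yeast growth compared with vehicle-treated controls, using a strain engineered with a DNA damage repair defect.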

[17] = at 5.0 µM (retest, dose inferred, filed as 0.5)
[18] = at 50.0 µM (retest, dose inferred, filed as 5.0)

Measured: growth inhibition

O=C1OC2C(O1)C1(Cl)C(Cl)=C(Cl)C2(Cl)C1(Cl)Cl (stereo not drawn)
inactive: [1]; at 1.2 µM -3% | [1]; at 3.7 µM -2% | [1]; at 11.0 µM -1% | [1]; at 33.0 µM 0% | [1]; at 100.0 µM 1% | [2]; at 1.2 µM -4% | [2]; at 3.7 µM -3% | [2]; at 11.0 µM -3% | [2]; at 33.0 µM -7% | [2]; at 100.0 µM -7% | [3]; at 1.2 µM -1% | [3]; at 3.7 µM 0% | [3]; at 11.0 µM 0% | [3]; at 33.0 µM -3% | [3]; at 100.0 µM -2% | [4]; at 1.2 µM -4% | [4]; at 3.7 µM -3% | [4]; at 11.0 µM -3% | [4]; at 33.0 µM -6% | [4]; at 100.0 µM -3% | [5]; at 1.2 µM -2% | [5]; at 3.7 µM -3% | [5]; [17] 2% | [5]; at 11.0 µM -2% | [5]; at 33.0 µM -3% | [5]; [18] 41% | [5]; at 100.0 µM -1% | [6]; at 1.2 µM -4% | [6]; at 3.7 µM -4% | [6]; [17] 3% | [6]; at 11.0 µM -3% | [6]; at 33.0 µM -3% | [6]; at 100.0 µM -3% | [7]; at 1.2 µM -4% | [7]; at 3.7 µM -6% | [7]; at 11.0 µM -3% | [7]; at 33.0 µM -7% | [7]; at 100.0 µM -1% | [8]; [17] 3% | [9]; at 1.2 µM -4% | [9]; at 3.7 µM -5% | [9]; at 11.0 µM -6% | [9]; at 33.0 µM -12% | [9]; at 100.0 µM -7% | [10]; [17] 1% | [10]; [18] 61% | [11]; at 1.2 µM -6% | [11]; at 3.7 µM -4% | [11]; [17] 0% | [11]; at 11.0 µM -9% | [11]; at 33.0 µM -10% | [11]; at 100.0 µM -19% | [12]; at 1.2 µM -13% | [12]; at 3.7 µM -5% | [12]; at 11.0 µM -6% | [12]; at 33.0 µM -7% | [12]; at 100.0 µM -7% | [13]; at 1.2 µM -1% | [13]; at 3.7 µM 0% | [13]; at 11.0 µM 2% | [13]; at 33.0 µM 1% | [13]; at 100.0 µM 2% | [14]; at 1.2 µM -1% | [14]; at 3.7 µM 0% | [14]; at 11.0 µM 0% | [14]; at 33.0 µM 0% | [14]; at 100.0 µM 1% | [15]; [17] 7% | [16]; at 1.2 µM -4% | [16]; at 3.7 µM 0% | [16]; at 11.0 µM -1% | [16]; at 33.0 µM -2% | [16]; at 100.0 µM 2%
active: [5]; at 50.0 µM 85.2% | [6]; [18] 90% | [6]; at 50.0 µM 87.8% | [8]; [18] 74% | [8]; at 50.0 µM 87.2% | [10]; at 50.0 µM 78.5% | [11]; [18] 75% | [11]; at 50.0 µM 98% | [15]; [18] 90% | [15]; at 50.0 µM 74.2%
